Assay results reported in PubChem BioAssay.
For some assays here: Measured potencies and affinities stand elsewhere. Calls of active or inactive are those of the source. Unless noted, the rule behind the calls is not given here.

The compounds below were run against Protein kinase 7 (PK7), Plasmodium falciparum 3D7 (PF3D7_0213400) (UniProt Q7YTF7) (assay: inhibition of Plasmodium PK7 catalytic activity – biochemical, TCAMS antimalarial set, Kinase-Glo luminescence (AID 1159587)). Settings: recombinant PfPK7, Kinase-Glo ATP depletion luminescence.
Sequence of Protein kinase 7 (PK7), Plasmodium falciparum 3D7 (PF3D7_0213400) (Q7YTF7 1-343): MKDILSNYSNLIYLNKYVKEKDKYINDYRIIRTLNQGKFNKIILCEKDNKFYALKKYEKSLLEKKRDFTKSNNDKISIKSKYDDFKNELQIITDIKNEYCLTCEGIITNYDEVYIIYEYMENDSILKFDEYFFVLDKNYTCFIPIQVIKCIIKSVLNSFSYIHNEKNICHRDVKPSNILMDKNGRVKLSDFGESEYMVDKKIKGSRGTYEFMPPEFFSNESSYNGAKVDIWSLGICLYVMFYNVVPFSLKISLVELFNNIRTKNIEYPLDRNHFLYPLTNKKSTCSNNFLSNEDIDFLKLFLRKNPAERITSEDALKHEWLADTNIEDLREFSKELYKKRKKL

| Structure (SMILES) | outcome |
| --- | --- |
| CC[C@H]1CN2CC[C@H]1C[C@H]2[C@H](O)c1cc(-c2ccccc2F)nc2ccc(OC)cc12 | inactive |
| O=C(CNC1CCCCC1)c1ccc(O)c(O)c1 | inactive |
| CCCc1c(C(=O)NC2CCC(CN3CCC(c4c[nH]c5ccccc45)CC3)CC2)cnn1-c1c(Cl)cc(Cl)cc1Cl (stereo not given) | inactive |
| CC[C@H]1CN2CC[C@H]1C[C@H]2[C@H](O)c1ccnc2ccc(OC)cc12 | inactive |
| Oc1ccccc1CNCC(O)c1cccc(C(F)(F)F)c1 (stereo not given) | inactive |
| CN1CC=C(c2c[nH]c3ccc(Br)cc23)CC1 | inactive |
| [O-]c1n[n+](C2CCCCC2)no1 | inactive |
| OC(CNCc1ccccc1OC(F)F)c1cccc(C(F)(F)F)c1 (stereo not given) | inactive |
| CCC1(C)CC(CCNCc2ccccc2O)(c2ccc(F)cc2)CCO1 (stereo not given) | inactive |
| CC[C@@]1(O)C(=O)OCc2c1cc1n(c2=O)Cc2c-1nc1cc3c(cc1c2CN1CCOCC1)OCO3 | inactive |
| COCCSc1ccc(CC(C)NCC(O)c2cccc(Cl)c2)cc1 (stereo not given) | inactive |
| CN(c1cc(NC(=O)c2ccc(F)cc2)ccn1)C1CCN(Cc2cccc(O)c2)CC1 | inactive |
| CC(Cc1ccc(Sc2ccccc2)cc1)NCC(O)c1cccc(C(F)(F)F)c1 (stereo not given) | inactive |
| C[C@@H](CC1CCCCC1)NCc1ccccc1O | inactive |
| CC(C)CNCc1cccc(-c2ccc(CN(C(=O)Nc3ccccc3)C3CCN(Cc4ccccc4)CC3)cc2)c1 | inactive |
| Cc1[nH]c2ccccc2c1C1=CCN(C[C@H]2C[C@@H]2C(=O)c2ccccc2)CC1 | inactive |
| CCCCCOc1ccc(CC(C)NCC(O)c2cccc(Cl)c2)cc1 (stereo not given) | inactive |
| Cc1[nH]c2cc(Cl)ccc2c1C1=CCN(CCN2CCOc3c(Br)cccc3C2=O)CC1 | inactive |
| COc1ccc(O)c(CN2CCN(c3cc(C)ccc3C)CC2)c1 | inactive |
| O=C(CCCCCc1ccccc1)NC1CCC(CN2CCC(c3c[nH]c4ccccc34)CC2)CC1 (stereo not given) | inactive |

| Structure (SMILES) | outcome |
| --- | --- |
| CC(=O)C1(c2ccccc2)CCN(CCC(NC(=O)c2cc(C(F)(F)F)cc(C(F)(F)F)c2)c2ccc(Cl)c(Cl)c2)CC1 (stereo not given) | inactive |
| C/C=C1\CN2CC[C@H]1C[C@@H]2[C@@H](O)c1ccnc2ccc(O)cc12 | inactive |
| O=C(/C=C/c1cccc(F)c1)NC1CCC(CN2CCC(c3c[nH]c4ccccc34)CC2)CC1 (stereo not given) | inactive |
| CC[C@H]1CN2CC[C@@H]1C[C@H]2[C@H](O)c1cc(N2CCC(O)CC2)nc2ccc(OC)cc12 | inactive |
| COc1ccc(CN2CCN(CCOC(c3ccc(F)cc3)c3ccc(F)cc3)CC2)c(O)c1 | inactive |
| CC[C@H]1CN2CC[C@@H]1C[C@H]2[C@H](O)c1cc(-c2cc(Cl)cc(Cl)c2)nc2ccc(OC)cc12 | inactive |
| CS(=O)(=O)Nc1ccc2[nH]cc(C3C[C@H]4CC[C@@H](C3)N4CC3CCC(NC(=O)/C=C/c4ccc(Cl)c(Cl)c4)CC3)c2c1 (stereo not given in full) | inactive |
| CC(C)CNCc1ccc(-c2cccc(CN(C(=O)Nc3ccccc3)C3CCN(Cc4ccccc4)CC3)c2)cc1 | inactive |
| CN(c1cc(NC(=O)c2cccs2)ccn1)C1CCN(Cc2cccc(F)c2)CC1 | inactive |
| C[C@@H](NC(C)(C)C)[C@H](O)c1ccc(Cl)c(C(F)(F)F)c1 | inactive |
| CC(=O)N(Cc1cccc(-c2cccc(CNCCc3ccccc3)c2)c1)C1CCN(Cc2ccccc2)CC1 | inactive |
| CC[C@H]1CN2CC[C@@H]1C[C@H]2[C@H](O)c1cc(-c2ccc(F)cc2)nc2ccc(O)cc12 | inactive |
| O=C(Nc1ccccc1OC(F)(F)F)NC1CCC(CN2CCC(c3c[nH]c4ccccc34)CC2)CC1 (stereo not given) | inactive |
| COCC(=O)N(Cc1cccc(-c2ccc(CNCCc3ccccc3)cc2)c1)C1CCN(Cc2ccccc2)CC1 | inactive |
| O=C(c1cccs1)N(Cc1cccc(-c2ccc(CNC3CCCC3)cc2)c1)C1CCN(Cc2ccccc2)CC1 | inactive |
| O=C(C=Cc1ccc(-c2ccccc2)cc1)NC1CCC(CN2CCC(c3c[nH]c4ccccc34)CC2)CC1 (stereo not given) | inactive |
| CN(Cc1ccccc1)C1CCN(CCc2c[nH]c3ccc(F)cc23)CC1 | inactive |
| CC(C)CNCc1cccc(-c2cccc(CN(C(=O)NC3CCCCC3)C3CCN(Cc4ccccc4)CC3)c2)c1 | inactive |
| CC[C@H]1CN2CC[C@H]1C[C@H]2[C@H](O)c1cc(-c2cccc(Cl)c2)nc2ccc(OC)cc12 | inactive |
| Oc1cc2c(cc1CN1CCN(Cc3ccccc3)CC1)CCC2 | inactive |

Each compound was assayed against Calcium-dependent protein kinase 4 (Plasmodium falciparum (isolate 3D7)) (UniProt Q8IBS5) (assay: PfCDPK4 kinase inhibitors, biochemical, TCAMS library (AID 1159588; cut-off not given, nearly all actives have IC50 up to about 0.91 µM)). Settings: recombinant PfCDPK4, Kinase-Glo ATP depletion luminescence.
Sequence of Calcium-dependent protein kinase 4 (Plasmodium falciparum (isolate 3D7)) (Q8IBS5 whole entry, looked up): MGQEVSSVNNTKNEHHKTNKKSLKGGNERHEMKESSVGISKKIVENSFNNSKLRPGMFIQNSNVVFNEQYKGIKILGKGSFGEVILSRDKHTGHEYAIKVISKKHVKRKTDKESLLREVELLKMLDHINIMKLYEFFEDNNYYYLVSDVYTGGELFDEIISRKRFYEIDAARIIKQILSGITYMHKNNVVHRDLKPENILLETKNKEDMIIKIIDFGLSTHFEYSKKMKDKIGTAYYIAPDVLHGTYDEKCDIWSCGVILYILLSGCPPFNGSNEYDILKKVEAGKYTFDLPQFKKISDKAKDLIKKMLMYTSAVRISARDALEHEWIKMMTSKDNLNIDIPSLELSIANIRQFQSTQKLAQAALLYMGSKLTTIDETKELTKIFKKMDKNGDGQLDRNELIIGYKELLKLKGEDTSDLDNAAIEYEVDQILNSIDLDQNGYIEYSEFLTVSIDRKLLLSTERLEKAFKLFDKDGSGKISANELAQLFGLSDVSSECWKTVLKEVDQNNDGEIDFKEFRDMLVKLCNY

| Structure (SMILES) | outcome |
| --- | --- |
| CC[C@H]1CN2CC[C@H]1C[C@H]2[C@H](O)c1cc(-c2ccccc2F)nc2ccc(OC)cc12 | inactive |
| O=C(CNC1CCCCC1)c1ccc(O)c(O)c1 | inactive |
| CCCc1c(C(=O)NC2CCC(CN3CCC(c4c[nH]c5ccccc45)CC3)CC2)cnn1-c1c(Cl)cc(Cl)cc1Cl (stereo not given) | inactive |
| CC[C@H]1CN2CC[C@H]1C[C@H]2[C@H](O)c1ccnc2ccc(OC)cc12 | inactive |
| Oc1ccccc1CNCC(O)c1cccc(C(F)(F)F)c1 (stereo not given) | inactive |
| CN1CC=C(c2c[nH]c3ccc(Br)cc23)CC1 | inactive |
| [O-]c1n[n+](C2CCCCC2)no1 | inactive |
| OC(CNCc1ccccc1OC(F)F)c1cccc(C(F)(F)F)c1 (stereo not given) | inactive |
| CCC1(C)CC(CCNCc2ccccc2O)(c2ccc(F)cc2)CCO1 (stereo not given) | inactive |
| CC[C@@]1(O)C(=O)OCc2c1cc1n(c2=O)Cc2c-1nc1cc3c(cc1c2CN1CCOCC1)OCO3 | inactive |
| COCCSc1ccc(CC(C)NCC(O)c2cccc(Cl)c2)cc1 (stereo not given) | inactive |
| CN(c1cc(NC(=O)c2ccc(F)cc2)ccn1)C1CCN(Cc2cccc(O)c2)CC1 | inactive |
| CC(Cc1ccc(Sc2ccccc2)cc1)NCC(O)c1cccc(C(F)(F)F)c1 (stereo not given) | inactive |
| C[C@@H](CC1CCCCC1)NCc1ccccc1O | inactive |
| CC(C)CNCc1cccc(-c2ccc(CN(C(=O)Nc3ccccc3)C3CCN(Cc4ccccc4)CC3)cc2)c1 | inactive |
| Cc1[nH]c2ccccc2c1C1=CCN(C[C@H]2C[C@@H]2C(=O)c2ccccc2)CC1 | inactive |
| CCCCCOc1ccc(CC(C)NCC(O)c2cccc(Cl)c2)cc1 (stereo not given) | inactive |
| Cc1[nH]c2cc(Cl)ccc2c1C1=CCN(CCN2CCOc3c(Br)cccc3C2=O)CC1 | inactive |
| COc1ccc(O)c(CN2CCN(c3cc(C)ccc3C)CC2)c1 | inactive |
| O=C(CCCCCc1ccccc1)NC1CCC(CN2CCC(c3c[nH]c4ccccc34)CC2)CC1 (stereo not given) | inactive |

| Structure (SMILES) | outcome |
| --- | --- |
| CC(=O)C1(c2ccccc2)CCN(CCC(NC(=O)c2cc(C(F)(F)F)cc(C(F)(F)F)c2)c2ccc(Cl)c(Cl)c2)CC1 (stereo not given) | inactive |
| C/C=C1\CN2CC[C@H]1C[C@@H]2[C@@H](O)c1ccnc2ccc(O)cc12 | inactive |
| O=C(/C=C/c1cccc(F)c1)NC1CCC(CN2CCC(c3c[nH]c4ccccc34)CC2)CC1 (stereo not given) | inactive |
| CC[C@H]1CN2CC[C@@H]1C[C@H]2[C@H](O)c1cc(N2CCC(O)CC2)nc2ccc(OC)cc12 | inactive |
| COc1ccc(CN2CCN(CCOC(c3ccc(F)cc3)c3ccc(F)cc3)CC2)c(O)c1 | inactive |
| CC[C@H]1CN2CC[C@@H]1C[C@H]2[C@H](O)c1cc(-c2cc(Cl)cc(Cl)c2)nc2ccc(OC)cc12 | inactive |
| CS(=O)(=O)Nc1ccc2[nH]cc(C3C[C@H]4CC[C@@H](C3)N4CC3CCC(NC(=O)/C=C/c4ccc(Cl)c(Cl)c4)CC3)c2c1 (stereo not given in full) | inactive |
| CC(C)CNCc1ccc(-c2cccc(CN(C(=O)Nc3ccccc3)C3CCN(Cc4ccccc4)CC3)c2)cc1 | inactive |
| CN(c1cc(NC(=O)c2cccs2)ccn1)C1CCN(Cc2cccc(F)c2)CC1 | inactive |
| C[C@@H](NC(C)(C)C)[C@H](O)c1ccc(Cl)c(C(F)(F)F)c1 | inactive |
| CC(=O)N(Cc1cccc(-c2cccc(CNCCc3ccccc3)c2)c1)C1CCN(Cc2ccccc2)CC1 | inactive |
| CC[C@H]1CN2CC[C@@H]1C[C@H]2[C@H](O)c1cc(-c2ccc(F)cc2)nc2ccc(O)cc12 | inactive |
| O=C(Nc1ccccc1OC(F)(F)F)NC1CCC(CN2CCC(c3c[nH]c4ccccc34)CC2)CC1 (stereo not given) | inactive |
| COCC(=O)N(Cc1cccc(-c2ccc(CNCCc3ccccc3)cc2)c1)C1CCN(Cc2ccccc2)CC1 | inactive |
| O=C(c1cccs1)N(Cc1cccc(-c2ccc(CNC3CCCC3)cc2)c1)C1CCN(Cc2ccccc2)CC1 | inactive |
| O=C(C=Cc1ccc(-c2ccccc2)cc1)NC1CCC(CN2CCC(c3c[nH]c4ccccc34)CC2)CC1 (stereo not given) | inactive |
| CN(Cc1ccccc1)C1CCN(CCc2c[nH]c3ccc(F)cc23)CC1 | inactive |
| CC(C)CNCc1cccc(-c2cccc(CN(C(=O)NC3CCCCC3)C3CCN(Cc4ccccc4)CC3)c2)c1 | inactive |
| CC[C@H]1CN2CC[C@H]1C[C@H]2[C@H](O)c1cc(-c2cccc(Cl)c2)nc2ccc(OC)cc12 | inactive |
| Oc1cc2c(cc1CN1CCN(Cc3ccccc3)CC1)CCC2 | inactive |
